Structures are written as SMILES. Compounds without any hit were thinned out: in the full panel of roughly 79,000, 15% have a hit. Values without a mark were called inactive. Active and inactive are the calls of the source. No stated cut-off is given here; in the data, active means growth inhibition above about 70%; inactive means the rest.

The nature of assay [1]: NCI Yeast Anticancer Drug Screen. Data for the rad50 strain (AID 155).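 Further: 0% = growth of vehicle-only cultures of the same strain.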 Particulars: S. cerevisiae rad50 strain growth inhibition; at 50.0 µM; stronger effect = higher value. In outline: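 Cells are treated with compound, grown, and their growth is then scored against vehicle-only cultures of the same repair-deficient yeast strain.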
Assay [2] is described as follows: NCI Yeast Anticancer Drug Screen. Data for the mec2-1 strain (AID 157). Particulars: S. cerevisiae mec2-1 strain, at 50.0 µM, stronger effect = higher value. The essentials:
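mec2-1 yeast strain, carrying an alteration in DNA damage repair or cell cycle control, was exposed to compounds; growth inhibition was measured relative to vehicle-treated controls.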

Assay [3] is described as follows: NCI Yeast Anticancer Drug Screen. Data for the sgs1 mgt1 strain (AID 161).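 Further: 0% = growth of cultures given vehicle only.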 The following applies: S. cerevisiae sgs1 mgt1 strain, at 50.0 µM, stronger effect = higher value. In outline:
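Percent growth inhibition was derived by comparing compound-exposed mutant yeast with vehicle-exposed cultures. The strain carries alterations in DNA damage repair.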

Assay [4] is described as follows: NCI Yeast Anticancer Drug Screen. Data for the cln2 rad14 strain (AID 165).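 Further: 0% = growth equal to vehicle treated cultures.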 Particulars: S. cerevisiae cln2 rad14 strain, at 50.0 µM, stronger effect = higher value. In outline:
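Yeast carrying cln2 and rad14 alterations (cell cycle control and DNA damage repair) were exposed to compounds. Growth inhibition was measured against vehicle-treated controls.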

Assay [5] in a line: NCI Yeast Anticancer Drug Screen. Data for the bub3 strain (AID 167). Particulars: S. cerevisiae bub3 mutant strain, at 50.0 µM, stronger effect = higher value. In outline:
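Part of a panel of yeast mutants defective in DNA damage repair or cell cycle regulation. Each strain is grown with compound, and inhibition is calculated relative to solvent-treated cultures.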

Assay [6] in a line: NCI Yeast Anticancer Drug Screen. Data for the mlh1 rad18 strain (AID 175). The following applies: S. cerevisiae mlh1 rad18 strain growth inhibition; at 50.0 µM; stronger effect = higher value. In outline:
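Growth inhibition of the yeast strain was measured after compound exposure and expressed relative to vehicle-treated controls. The strain carries defined defects in DNA damage repair.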

As for `CC(C)NCC(O)COc1c2ccccc2nc2ccccc12` (stereo unspecified), the growth inhibition in assay [1] is -8.65%; in assay [2] it was -21.8%; in assay [3], -24.2%; in assay [4], -1.65%; in assay [5] it was -20.1%; in assay [6] it was 12.9%.
With `CC(C)(C)C1CCC(C(=O)O)CC1` (stereo unspecified), the growth inhibition in assay [1] is 24.4%; in assay [2], -3.05%; in assay [3], 19.8%; in assay [4], 10.6%; in assay [5], 5.6%; in assay [6] it was 24.9%.
`Cc1nc2ccccc2o1`: the growth inhibition in assay [1] was 19.9%; in assay [2], 39.5%; in assay [3], 13.1%; in assay [4] it was 14.9%; in assay [5] it was -1.6%; in assay [6] it was -10.4%.
Regarding `Nc1nnc(-c2ccccc2)o1`, the growth inhibition was 9.85% in assay [1]; -4.8% in assay [2]; 4.05% in assay [3]; -19.9% in assay [4]; 4.8% in assay [5]; 3.35% in assay [6].
On to `O=c1c2c([nH]c(=S)n1-c1ccccc1)NCCC2`, for which the growth inhibition is -13.8% in assay [1]; -1.25% in assay [2]; -11.6% in assay [3]; 3.3% in assay [4]; 9.55% in assay [5]; 0.4% in assay [6].
Regarding `N#CCOc1ccc(/C=C/C(=O)c2ccc(Cl)cc2)cc1`, the growth inhibition was -39.5% in assay [1]; -53.6% in assay [2]; -23.1% in assay [3]; -23.1% in assay [4]; 20.4% in assay [5]; -21.2% in assay [6].
`CC1(C)CC[C@]2(C(=O)O)CC[C@]3(C)C(=CC[C@@H]4[C@@]5(C)CC[C@H](OC6OC(C(=O)O)C(O)C(O)C6O)C(C)(C)[C@@H]5CC[C@]43C)[C@@H]2C1` (stereo partly specified): the growth inhibition is 90.8% (active) in assay [1]; 91% (active) in assay [2]; 91.7% (active) in assay [3]; 92.5% (active) in assay [4]; 91.3% (active) in assay [5]; 88.7% (active) in assay [6].
As to `CCOC(=O)/C(O)=C(/C=NC(=S)c1ccncc1)C(=O)OCC`, the growth inhibition was -28.2% in assay [1]; -29.8% in assay [2]; -15.3% in assay [3]; -6.45% in assay [4]; -13.8% in assay [5]; -31% in assay [6].
As to `O=c1c2ccccc2nc(-c2ccc(Br)cc2)n1NC1OC(CO)C(O)C(O)C1O` (stereo unspecified), the growth inhibition is 7.05% in assay [1]; 3.05% in assay [2]; 5.2% in assay [3]; -2.2% in assay [4]; -9.15% in assay [5]; 12.6% in assay [6].
Turning to `Cc1cccc(NC(=O)C(Cl)Cl)n1`, the growth inhibition is -2.3% in assay [1]; -20.8% in assay [2]; -24.4% in assay [3]; -43.8% in assay [4]; -1.95% in assay [5]; -18.1% in assay [6].
For `CCCOc1ccccc1C(=O)N1CCOCC1`, the growth inhibition in assay [1] was 25%; in assay [2], -0.25%; in assay [3] it was 7.8%; in assay [4], 16.1%; in assay [5] it was 8.8%; in assay [6] it was 15.8%.
As to `C=C(C/C(=C/S(C)=O)c1ccccc1)c1ccccc1` (stereo unspecified), the growth inhibition in assay [1] is 43.9%; in assay [2] it was 12.3%; in assay [3] it was 18.7%; in assay [4], 29.6%; in assay [5] it was 20.9%; in assay [6], 34.4%.
On to `c1ccc2c(c1)ccc1nc3c4ccccc4c4ccccc4c3nc12`, for which the growth inhibition in assay [1] is 13.6%; in assay [2], -2.85%; in assay [3], -6.9%; in assay [4], -3.45%; in assay [5], 13%; in assay [6], 13.8%.
As to `COC(=O)CC(c1ccccc1)N1CCOCC1` (stereo unspecified), the growth inhibition was -12.3% in assay [1]; 19.4% in assay [2]; -10.2% in assay [3]; -20.4% in assay [4]; 7.35% in assay [5]; 12.8% in assay [6].
With `CC(=O)Nc1ccc(S(=O)(=O)Nc2cc(Cl)cc(Cl)c2)cc1`, the growth inhibition in assay [1] is 15.7%; in assay [2], -10.2%; in assay [3], -0.05%; in assay [4], 8.75%; in assay [5], 2.1%; in assay [6], -7.1%.
For `COc1ccc(C=Nc2c(O)ccc3ccccc23)cc1OC`, the growth inhibition was 12.6% in assay [1]; -11.6% in assay [2]; -24.9% in assay [3]; -15.3% in assay [4]; -17.4% in assay [5]; -0.75% in assay [6].
Turning to `CC(C)CCCC(C)C1CCC2C3CCC4=CC(=O)C=CC4(C)C3CCC12C` (stereo unspecified), the growth inhibition in assay [1] is 45.1%; in assay [2], 35.2%; in assay [3], 47.6%; in assay [4], 19.1%; in assay [5] it was 0.85%; in assay [6] it was 41%.
`CCOC(=O)C(=CNc1cccc(Cl)c1)C(=O)OCC`: the growth inhibition in assay [1] was -2.8%; in assay [2] it was -11.4%; in assay [3], -18.9%; in assay [4] it was -26.9%; in assay [5], 32.2%; in assay [6] it was -19.9%.
Turning to `CN1CCC(O)(C#N)CC1`, the growth inhibition in assay [1] was -5.55%; in assay [2] it was 2%; in assay [3] it was -13.6%; in assay [4], -42.6%; in assay [5], 10.1%; in assay [6] it was -2.85%.
For the compound `CC1C=C(Br)C(=O)C(n2cnc3c(=O)n(C)c(=O)n(C)c32)O1` (stereo unspecified), the growth inhibition in assay [1] was 24.1%; in assay [2], 13.5%; in assay [3], 18.8%; in assay [4], 8%; in assay [5], 10.9%; in assay [6], 34%.
For `Cn1cc(/C=C/C(=O)c2ccccc2[N+](=O)[O-])c2ccccc21`, the growth inhibition is 7.8% in assay [1]; 12.9% in assay [2]; 2.6% in assay [3]; 18.1% in assay [4]; 0.6% in assay [5]; 2.85% in assay [6].

The record behind these values is PubChem BioAssay (NCI).
